Laboratory results reported in the supplement of paper PMC3334620.
In all, about 33,000 sequences were measured (“E-score (-0.5 to 0.5)”: median about -0.016, highest 2% from about 0.32 on). This excerpt belongs to a sample that is enriched for the highest values.

Target: T1, Stp1 (UniProt B3LFK1)
T1 sequence: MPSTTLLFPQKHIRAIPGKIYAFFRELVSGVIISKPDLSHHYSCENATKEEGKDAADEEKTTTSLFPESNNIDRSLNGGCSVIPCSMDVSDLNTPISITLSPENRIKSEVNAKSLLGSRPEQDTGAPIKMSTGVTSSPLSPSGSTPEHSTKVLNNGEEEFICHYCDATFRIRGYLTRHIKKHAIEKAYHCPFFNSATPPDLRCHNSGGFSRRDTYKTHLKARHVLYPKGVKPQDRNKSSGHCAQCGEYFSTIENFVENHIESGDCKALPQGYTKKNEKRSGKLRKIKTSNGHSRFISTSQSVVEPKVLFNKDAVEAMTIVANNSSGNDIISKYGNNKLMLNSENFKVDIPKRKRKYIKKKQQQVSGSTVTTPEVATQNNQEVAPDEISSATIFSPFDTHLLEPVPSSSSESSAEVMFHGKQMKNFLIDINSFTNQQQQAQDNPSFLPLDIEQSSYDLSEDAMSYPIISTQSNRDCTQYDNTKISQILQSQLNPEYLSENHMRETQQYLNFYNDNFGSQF
Experiment: PBM E-score (8-mer binding enrichment) (E-score (-0.5 to 0.5)); higher = stronger / more preferred TF binding
Conditions: protein concentration: 200 nM; construct: GST-full length
In short: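 PURExpress in vitro transcription/translation supplied GST-tagged yeast transcription factors, either full-length or DNA-binding domain. Applied at about 100-200 nM to universal all-10-mer Agilent arrays double-stranded by primer extension, the bound protein was detected with fluorescent anti-GST. E-scores, modified Wilcoxon-Mann-Whitney statistics, were given by the Universal PBM Analysis Suite to ungapped eight-base words pooled with their reverse complements after masliner normalisation.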

Row | Sequence | PBM E-score
1 | GAAGCGTC | -0.0144
2 | CGGTTATC | -0.0601
3 | CGCCGCTA | 0.299
4 | ATATTCGG | 0.0873
5 | CGCACGCA | -0.00526
6 | CGGGCACC | 0.237
7 | GCCGTCGC | 0.351
8 | CCACGCCG | 0.34
9 | CGATAGAC | 0.00428
10 | ACCGCCGG | -0.0408
11 | GTAGGTCA | -0.249
12 | GCTGATCC | -0.116
13 | ATATCGCC | 0.322
14 | GGCACGAC | 0.208
15 | ACAAAGTG | -0.0329
16 | GTAGCTGA | -0.154
17 | CCTCTCTA | -0.212
18 | CCGTACGG | 0.341
19 | CCGCGCGC | 0.381
20 | AATGTAGC | -0.0806
21 | GGGCGCTA | 0.0956
22 | TCCGTTCA | 0.0192
23 | CTCGCCAA | 0.0165
24 | ATTATTTA | 0.281
25 | CGGCATTC | 0.441

Row | Sequence | PBM E-score
26 | GAACGGGA | -0.0828
27 | ATGGCAGC | 0.00395
28 | GGCCCGTA | -0.0728
29 | CACGCACG | 0.203
30 | AACGGCCG | 0.333
31 | GCCGTCCC | 0.378
32 | AATACGGG | -0.0327
33 | AAAAGAAG | 0.19
34 | ACGTCGTG | -0.00714
35 | CTCGGCGA | 0.123
36 | CGGAGCCG | 0.302
37 | CAGGCGCA | -0.031
38 | CGTAAGGC | 0.358
39 | GTGGCGTA | 0.0488
40 | GCGCGGAC | 0.256
41 | CTCCGTGC | 0.228
42 | CAGCTACG | -0.14
43 | CCCGGCAG | -0.227
44 | CAGGGCGA | 0.0902
45 | GAGGAGGC | 0.00167
46 | CCGGCGAG | 0.0395
47 | CAGGTTGA | -0.216
48 | CGCCGCGA | 0.379
49 | GTGCGGAA | 0.132
50 | AGAGGCAG | -0.125

Row | Sequence | PBM E-score
51 | CATTGCCC | 0.0291
52 | GACCGAGC | -0.228
53 | ACGTATAA | 0.113
54 | CACGTGCG | 0.272
55 | AGCTGCGA | -0.129
56 | CCCGTCCC | -0.249
57 | CGTCACGA | 0.0354
58 | CGACAGCC | -0.0511
59 | GCACGGGC | 0.19
60 | AAGGCATG | 0.158
61 | AGACATTG | -0.194
62 | CATATGGG | -0.035
63 | AAGCAGGA | -0.113
64 | CTATCTTA | 0.0702
65 | CAGGGCGG | -0.116
66 | CCGCGCGG | 0.469
67 | GACGGCGA | 0.4
68 | GATAGGGC | 0.0849
69 | AGCCGTTC | 0.424
70 | CGGCAAAA | 0.357
71 | GCAGCGCA | -0.103
72 | CGAGCCCA | -0.215
73 | CAACGGAA | 0.123
74 | CAAGCCCG | -0.0901
75 | CCGAGCCG | 0.334

Row | Sequence | PBM E-score
76 | AGGCACCA | 0.366
77 | ATGGCACA | 0.229
78 | GCGTGCGA | -0.0235
79 | CCGTGCAG | 0.315
80 | CAATGCCC | 0.136
81 | CTCGGCGC | 0.382
82 | GCCGCGGC | 0.474
83 | ACACGGAT | 0.315
84 | ACCGTACA | 0.117
85 | AGCCCGCC | -0.0384
86 | CTGGATAA | 0.0621
87 | CACCATTC | 0.0105
88 | ACAAGCGT | -0.135
89 | CCCGCACC | -0.149
90 | CCAAGGCA | 0.173
91 | AAGGCAGT | 0.103
92 | CCCAAATA | -0.153
93 | CGACGCCC | 0.0245
94 | GAGACGGC | 0.411
95 | ACGTGCCC | 0.18
96 | ATCTCCTC | -0.209
97 | ATGCCTCG | 0.412
98 | AGGCACAA | 0.288
99 | CGCGTGCA | 0.0968
100 | CGAGGGCG | -0.052

Row | Sequence | PBM E-score
101 | CGCCGTCA | 0.216
102 | ATGCCGGG | -0.0642
103 | GCCTCTAA | 0.0553
104 | ATGGTAAA | 0.0118
105 | CAGCAATG | -0.194
106 | AGGACGGC | 0.324
107 | ACTCGGCA | 0.324
108 | ATCTAAAG | -0.0363
109 | GCGCCTCA | 0.401
110 | ACTGGAAG | -0.2
111 | CGGCGTCC | 0.376
112 | CATAAGGG | -0.0274
113 | TAATTTCA | 0.242
114 | AGAGCCGG | -0.0632
115 | ATCGTACA | 0.0995
116 | CCTTGCAC | 0.127
117 | AGCCGTAA | 0.31
118 | AATATCGT | 0.141
119 | ATACACTG | 0.0725
120 | AAAGCCGT | 0.386
121 | CAAACTAG | -0.107
122 | CGCGGCAG | 0.378
123 | AGCCAGGC | -0.101
124 | CGGCACAA | 0.405
125 | GCCGTGTA | 0.473

Row | Sequence | PBM E-score
126 | TCGCGGCA | 0.346
127 | CAAGATCG | -0.123
128 | AAGCTGTC | -0.113
129 | AAGCTACT | -0.0664
130 | CCGGCTTC | -0.0259
131 | GAAATGCA | -0.0558
132 | GGTGGTGA | -0.125
133 | AGGCACCG | 0.272
134 | GCTTGCCA | -0.0643
135 | AAAGGGAC | -0.055
136 | ATACCACA | 0.0264
137 | TGGCGTAA | 0.0095
138 | ATAAGCCG | 0.0578
139 | AGCCGAGG | 0.142
140 | ATGGCGCA | 0.0846
141 | CGCACGGA | 0.39
142 | CTGAGGTA | -0.0424
143 | GCGGTCCC | -0.16
144 | ATATATAT | 0.303
145 | CGACGGCA | 0.299
146 | CCGTGCCA | 0.35
147 | CCCCGTAG | -0.0863
148 | AGCCGCGA | 0.159
149 | GGAAACTA | -0.133
150 | GAGCAGAA | -0.0386

Row | Sequence | PBM E-score
151 | GCCTACAC | -0.0439
152 | CTTCCCAC | -0.0242
153 | CAACCAGA | 0.0587
154 | ACACGGTG | 0.154
155 | ACTGGCAG | 0.0412
156 | AGCCGCTC | 0.337
157 | ACACGGAC | 0.217
158 | AGGTTGCC | -0.0941
159 | CAGACGGG | -0.242
160 | TGCGGCAA | 0.412
161 | CCTGGCCG | -0.105
162 | GCGGCTAA | 0.304
163 | AAAGAAAT | 0.128
164 | AGCAGCGC | 0.0916
165 | GTAGAGTA | 0.0935
166 | CTGGGAAC | 0.0375
167 | CGAGAAGC | -0.112
168 | GTCTAAGA | 0.0284
169 | CCCCGCAC | -0.00823
170 | AAGCGCCT | 0.272
171 | GTTGGGCA | 0.0977
172 | AAGCTCAT | -0.206
173 | TGCACTAA | 0.109
174 | CATTCTCG | 0.128
